According to PubChem BioAssay:
Active and inactive are the calls of the source.

Key:
[1] = tested on: Plasmodium falciparum Sir2 (PF13_0152, Sir2A); assay: pfSir2 binders on small-molecule microarrays, primary screen, biochemical, small-molecule microarray, 635 nm fluorescence (AID 1098); details: small-molecule microarray binding, fluorescence 635 nm; higher = more signal;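 also: score merges spot fluorescence intensity with its signal-to-noise ratio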
[2] = small-molecule microarray binders of probe aDKK1, primary screen, biochemical, biotinylated probe, 635/667 nm fluorescence (AID 1099); details: higher = more signal;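 also: score merges 667nm spot fluorescence with signal to noise across triplicate slides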
[3] = small-molecule microarray binders of probe aCHRDL2, primary screen, biochemical, biotinylated probe, 635/667 nm fluorescence (AID 1100); details: higher = more signal
[4] = splicing luciferase reporter signal modulators, primary screen, spliceosome inhibition project, cell-based, HEK293, splice +/- reporter (AID 1101); details: luminescence, 24 h, higher = more signal, called active from +8 up or from −8 down;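 also: HEK293 cells carrying a splicing-competent luciferase reporter gene; test concentration not given here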
[5] = biological target: Fibroblast growth factor 10 (Homo sapiens) (UniProt O15520); assay: FGF10 binders on small-molecule microarrays, primary screen, biochemical, small-molecule microarray, 635 nm fluorescence (AID 1102); details: FGF10 binding, fluorescence 635 nm, higher = more signal
[6] = tested on: glycogen synthase kinase-3 (GSK3A per assay name; protocol says GSK3B); assay: GSK3 binders on small-molecule microarrays, primary screen, biochemical, small-molecule microarray, 635 nm fluorescence, GSK3A (AID 1103); details: small-molecule microarray binding, fluorescence 635 nm; higher = more signal; also: the record names both GSK3A and GSK3B
[7] = biological target: Epidermal growth factor receptor (Homo sapiens) (UniProt P00533); assay: EGFR binders on small-molecule microarrays, primary screen, biochemical, small-molecule microarray, 635 nm fluorescence (AID 1104); details: EGFR binding, higher = more signal;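 also: score merges 667 nm emission intensity with spot signal to noise over triplicate slides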
[8] = biological target: Follistatin-related protein 3 (Homo sapiens) (UniProt O95633); assay: FSTL3 binders on small-molecule microarrays, primary screen, biochemical, small-molecule microarray, 635 nm fluorescence (AID 1105); details: FSTL3 binding, higher = more signal;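 also: score merges emission near 667 nm and signal to noise per printed spot across three slides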
[9] = biological target: Dickkopf-related protein 1 (Homo sapiens) (UniProt O94907); assay: DKK1 binders on small-molecule microarrays, primary screen, biochemical, small-molecule microarray, 635 nm fluorescence scan (AID 1106); details: DKK1 binding, higher = more signal;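 also: score merges emission near 667 nm with signal to noise over three replicate slides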
[10] = tested on: Inhibin beta A chain (activin A); assay: INHBA (activin A) binders on microarrays, primary screen, biochemical, small-molecule microarray, 635 nm fluorescence scan (AID 1107); details: small-molecule microarray binding, higher = more signal;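 also: mouse activin A protein probed at 4.33 µg/mL on printed slides; score merges bound-protein fluorescence near 667 nm with spot signal-to-noise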
[11] = tested on: Human papillomavirus type 1a protein E7 (residues 44-93); assay: HPV1a E7 fragment binders on microarrays, primary screen, biochemical, small-molecule microarray, residues 44-93, 635 nm fluorescence (AID 1108); details: small-molecule microarray binding, fluorescence 635 nm; higher = more signal;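 also: E7 fragment applied at 1 µg/mL in TBST for 1 h at 4 C; score combines spot fluorescence with its signal to noise ratio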
[12] = modulators of HCV replicon luciferase signal, primary screen, HCV replication inhibitor project, Huh7 cells, luciferase reporter (AID 1109); details: 48 h, higher = more signal;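 also: huh7 hepatoma cells harbouring a luciferase neomycin HCV replicon reporter; luciferase luminescence as measure of HCV replicon replication; test concentration not given here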
[13] = biological target: Left-right determination factor 2 (Homo sapiens) (UniProt O00292); assay: LEFTY2 binders on small-molecule microarrays, primary screen, biochemical, small-molecule microarray, 635 nm fluorescence scan (AID 1110); details: LEFTY2 binding, higher = more signal
[14] = biological target: Calmodulin-1 (Homo sapiens) (UniProt P0DP23); assay: CALM1 binders on microarrays, EGTA buffer, profiling panel, biochemical, small-molecule microarray, Cy5-labelled CALM1 (AID 1111); details: Cy5-CALM1 binding fluorescence, higher = more signal;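 also: labelled calmodulin applied in Tris saline Tween buffer holding calcium plus EGTA and DTT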
[15] = biological target: Calmodulin-1 (Homo sapiens) (UniProt P0DP23); assay: calcium-bound CALM1 binders on microarrays, profiling panel, artefact control for SMM control-protein annotation, biochemical, small-molecule microarray, Cy5-labelled CALM1, plus calcium (AID 1112); details: Cy5-CALM1 binding fluorescence, higher = more signal;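 also: score merges spot fluorescence with signal to noise from triplicate slides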
[16] = small-molecule microarray binders of probe aWnt5a, primary screen, biochemical, biotinylated probe, 635/667 nm fluorescence (AID 1113); details: higher = more signal;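 also: score merges 667 nm fluorescence intensity with signal-to-noise per printed feature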
[17] = small-molecule microarray binders of probe aShh, primary screen, biochemical, biotinylated probe, 635/667 nm fluorescence (AID 1114); details: higher = more signal;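 also: probe is biotin-labelled aShh protein from a stem cell growth factor screen; measures binding of labelled protein to compounds printed on the slide; score merges feature fluorescence at 667 nm with signal-to-noise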
[18] = small-molecule microarray binders of probe aNog, primary screen, biochemical, biotinylated probe, 635/667 nm fluorescence (AID 1115); details: higher = more signal;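 also: probe is biotinylated aNog protein used at 0.15 µg/mL for 1 h at 4 C; z-score combines 667 nm fluorescence of each spot with its signal to noise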
[19] = biological target: Torsin-1A-interacting protein 1 (Homo sapiens) (UniProt Q5JTV8); assay: LAP1 binders from COS7 cell lysate, primary screen, small-molecule microarray, 635/667 nm fluorescence (AID 1116); details: COS7-hLAP1 lysate binding, 635 nm fluorescence, higher = more signal
[20] = biological target: Alpha-bungarotoxin (Bungarus multicinctus) (UniProt P60615); assay: alpha-bungarotoxin binders on microarray, profiling panel, artefact control for SMM control protein annotation, biochemical, small-molecule microarray, Alexa647 label, 635/667 nm fluorescence (AID 1117); details: alpha-BTX-A647 binding fluorescence, higher = more signal
Alpha-bungarotoxin (Bungarus multicinctus), sequence (P60615 whole entry, looked up): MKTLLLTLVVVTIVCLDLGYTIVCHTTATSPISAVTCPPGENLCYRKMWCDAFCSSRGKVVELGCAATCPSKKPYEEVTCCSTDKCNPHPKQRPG

Fibroblast growth factor 10 (Homo sapiens), sequence (O15520 whole entry, looked up): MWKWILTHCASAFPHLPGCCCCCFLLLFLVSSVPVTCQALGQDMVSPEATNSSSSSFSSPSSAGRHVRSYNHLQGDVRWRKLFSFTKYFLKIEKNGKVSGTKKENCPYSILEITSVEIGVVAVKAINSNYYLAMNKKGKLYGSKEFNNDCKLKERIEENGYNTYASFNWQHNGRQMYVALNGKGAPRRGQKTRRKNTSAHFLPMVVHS
Left-right determination factor 2 (Homo sapiens), sequence (O00292 whole entry, looked up): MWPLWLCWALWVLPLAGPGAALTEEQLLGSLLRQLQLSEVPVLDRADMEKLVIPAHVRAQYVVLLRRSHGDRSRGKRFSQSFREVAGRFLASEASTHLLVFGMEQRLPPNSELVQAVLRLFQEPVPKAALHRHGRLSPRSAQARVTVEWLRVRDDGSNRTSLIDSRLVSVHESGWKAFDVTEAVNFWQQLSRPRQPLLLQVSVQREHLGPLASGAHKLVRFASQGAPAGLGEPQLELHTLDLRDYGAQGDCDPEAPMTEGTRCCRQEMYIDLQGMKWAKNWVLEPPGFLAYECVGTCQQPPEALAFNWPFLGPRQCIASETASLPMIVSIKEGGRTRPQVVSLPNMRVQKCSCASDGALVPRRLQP
Torsin-1A-interacting protein 1 (Homo sapiens), sequence (Q5JTV8 whole entry, looked up): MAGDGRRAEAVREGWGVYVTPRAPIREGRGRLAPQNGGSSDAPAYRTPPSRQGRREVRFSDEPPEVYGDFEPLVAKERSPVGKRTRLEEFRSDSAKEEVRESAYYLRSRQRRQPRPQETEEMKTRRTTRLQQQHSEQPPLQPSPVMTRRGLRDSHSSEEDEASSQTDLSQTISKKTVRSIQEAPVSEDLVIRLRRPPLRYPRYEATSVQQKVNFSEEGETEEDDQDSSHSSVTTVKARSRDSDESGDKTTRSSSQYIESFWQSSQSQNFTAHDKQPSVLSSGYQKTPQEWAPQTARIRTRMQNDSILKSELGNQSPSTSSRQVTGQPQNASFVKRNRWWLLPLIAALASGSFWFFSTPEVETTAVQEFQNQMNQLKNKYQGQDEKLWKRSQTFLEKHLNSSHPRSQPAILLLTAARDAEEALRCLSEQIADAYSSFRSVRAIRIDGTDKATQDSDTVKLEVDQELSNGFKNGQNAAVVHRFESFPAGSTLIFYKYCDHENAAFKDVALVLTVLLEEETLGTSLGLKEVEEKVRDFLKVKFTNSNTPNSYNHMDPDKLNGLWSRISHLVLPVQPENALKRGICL
Follistatin-related protein 3 (Homo sapiens), sequence (O95633 whole entry, looked up): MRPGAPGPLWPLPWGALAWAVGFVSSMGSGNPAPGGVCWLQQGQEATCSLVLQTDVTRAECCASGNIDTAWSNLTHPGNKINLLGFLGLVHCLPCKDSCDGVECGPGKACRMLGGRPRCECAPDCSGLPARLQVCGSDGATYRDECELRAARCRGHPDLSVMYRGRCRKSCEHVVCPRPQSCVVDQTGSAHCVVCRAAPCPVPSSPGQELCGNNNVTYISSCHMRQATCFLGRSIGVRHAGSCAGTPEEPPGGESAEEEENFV
Dickkopf-related protein 1 (Homo sapiens), sequence (O94907 whole entry, looked up): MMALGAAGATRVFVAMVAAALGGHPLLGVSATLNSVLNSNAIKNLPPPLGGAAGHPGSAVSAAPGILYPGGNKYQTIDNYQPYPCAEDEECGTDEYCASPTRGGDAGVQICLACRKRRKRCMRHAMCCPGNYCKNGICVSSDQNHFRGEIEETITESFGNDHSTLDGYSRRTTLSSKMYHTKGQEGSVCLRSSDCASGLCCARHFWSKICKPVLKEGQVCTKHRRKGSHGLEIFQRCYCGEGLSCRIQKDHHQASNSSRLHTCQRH
Epidermal growth factor receptor (Homo sapiens), sequence (P00533 whole entry, looked up): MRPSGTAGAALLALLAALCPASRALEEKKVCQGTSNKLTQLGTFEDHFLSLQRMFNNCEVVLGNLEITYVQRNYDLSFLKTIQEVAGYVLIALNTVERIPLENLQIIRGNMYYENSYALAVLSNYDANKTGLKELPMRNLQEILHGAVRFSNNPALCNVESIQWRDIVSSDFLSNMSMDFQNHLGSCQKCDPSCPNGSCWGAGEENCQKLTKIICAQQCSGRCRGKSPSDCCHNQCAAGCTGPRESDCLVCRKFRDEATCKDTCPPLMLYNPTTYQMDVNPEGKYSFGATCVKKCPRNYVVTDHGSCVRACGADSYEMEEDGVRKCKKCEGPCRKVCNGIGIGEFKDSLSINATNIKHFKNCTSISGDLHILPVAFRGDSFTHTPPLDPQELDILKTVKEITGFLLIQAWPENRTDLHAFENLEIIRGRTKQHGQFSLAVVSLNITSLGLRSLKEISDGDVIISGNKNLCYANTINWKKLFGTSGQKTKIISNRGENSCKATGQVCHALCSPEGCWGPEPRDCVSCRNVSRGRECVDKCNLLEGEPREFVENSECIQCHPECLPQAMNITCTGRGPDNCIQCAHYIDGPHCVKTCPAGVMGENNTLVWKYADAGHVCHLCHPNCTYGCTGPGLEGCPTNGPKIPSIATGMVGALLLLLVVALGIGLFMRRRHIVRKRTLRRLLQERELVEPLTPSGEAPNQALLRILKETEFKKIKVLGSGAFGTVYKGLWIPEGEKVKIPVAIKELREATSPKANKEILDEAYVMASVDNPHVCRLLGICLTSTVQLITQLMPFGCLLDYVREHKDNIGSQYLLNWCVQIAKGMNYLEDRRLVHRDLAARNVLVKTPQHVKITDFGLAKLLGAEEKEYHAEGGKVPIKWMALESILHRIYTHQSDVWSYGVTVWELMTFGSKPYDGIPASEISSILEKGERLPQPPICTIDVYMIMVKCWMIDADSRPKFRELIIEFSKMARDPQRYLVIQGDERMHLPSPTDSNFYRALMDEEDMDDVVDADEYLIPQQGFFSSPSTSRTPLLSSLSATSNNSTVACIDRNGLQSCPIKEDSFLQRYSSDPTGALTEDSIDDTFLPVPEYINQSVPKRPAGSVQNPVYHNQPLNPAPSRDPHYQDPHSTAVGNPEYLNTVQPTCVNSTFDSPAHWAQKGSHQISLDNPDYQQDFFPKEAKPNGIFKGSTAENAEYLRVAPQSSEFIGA

Compound | composite z-score [1] | composite z-score [2] | composite z-score [3] | z-score [4] | composite z-score [5] | composite z-score [6] | composite z-score [7] | composite z-score [8] | composite z-score [9] | composite z-score [10] | composite z-score [11] | z-score [12] | composite z-score [13] | composite z-score [14] | composite z-score [15] | composite z-score [16] | composite z-score [17] | composite z-score [18] | composite z-score [19] | composite z-score [20]
CC1CC/C=C\[C@H]2OC34C=CCN(Cn5nnc6ccccc65)C(=O)[C@H]3N(C(CO)C(C)C)C(=O)[C@@H]4C2C(=O)O1 (stereo not given in full) | 0.868 | -0.165 | 0.547 | 0.209 (inactive) | -0.103 | -0.108 | -0.675 | -0.551 | -0.877 | 0.459 | 0.696 | 0.238 | -1.19 | -0.195 | -0.607 | -0.175 | 0.0141 | 0.356 | 0.64 | 2.2
[N-]=[N+]=NCc1ccccc1C[C@@]1(C(=O)NCC(O)CO)N=C(c2ccc(OCCCO)cc2)O[C@@H]1c1ccccc1N=[N+]=[N-] (stereo not given in full) | 0.991 | 1.03 | 1.38 | 0.561 (inactive) | 1.01 | 0.364 | -0.0087 | 0.348 | -0.504 | 1.2 | 1.39 | -2.72 | -0.124 | 2.21 | 1.02 | 0.149 | 0.156 | 2.11 | 2.18 | 0.842
CCCC[C@@H]1C[C@H]1[C@@H](NC(=O)c1ccco1)c1ccc(Cl)cc1 | 0.428 | 0.807 | 1.03 | -0.659 (inactive) | 0.438 | 1.15 | -0.0272 | 0.0636 | 0.461 | 0.89 | 1.28 | -2.37 | 0.232 | 1.68 | 1.1 | -0.0125 | 0.336 | 0.314 | 1.4 | 1.33
C=CC[C@]1(C(=O)N2CCCCC2)N=C(c2ccc(OCCCO)cc2)O[C@H]1c1ccccc1 | 1.25 | 1.16 | 1.11 | -0.0569 (inactive) | 0.228 | 1.3 | 0.0792 | -0.0013 | 0.191 | 1.11 | 0.254 | -1.98 | 0.32 | 0.0382 | -0.0541 | 0.15 | -0.155 | 2.28 | 1.55 | 0.741
COc1ccc(C(O)C2C=CC3C(=O)N(C)C(=O)C3N2N2CCCCC2)c2ccccc12 (stereo not given) | 1.17 | 0.65 | 0.947 | 1.28 (inactive) | 0.956 | 1.29 | 0.344 | 1.24 | -0.312 | 0.91 | 1.43 | -0.534 | -0.129 | 1.26 | 0.639 | 0.131 | 0.476 | -0.0646 | 0.826 | 1.34
